The structures appear in SMILES notation.

The target of assay [1] is T1, Aspartate--tRNA(Asp/Asn) ligase (Mycobacterium tuberculosis (strain ATCC 25618 / H37Rv)) (UniProt P9WFW3). Also: in the data most compounds retested in dose-response had high values.
T1 sequence (whole entry): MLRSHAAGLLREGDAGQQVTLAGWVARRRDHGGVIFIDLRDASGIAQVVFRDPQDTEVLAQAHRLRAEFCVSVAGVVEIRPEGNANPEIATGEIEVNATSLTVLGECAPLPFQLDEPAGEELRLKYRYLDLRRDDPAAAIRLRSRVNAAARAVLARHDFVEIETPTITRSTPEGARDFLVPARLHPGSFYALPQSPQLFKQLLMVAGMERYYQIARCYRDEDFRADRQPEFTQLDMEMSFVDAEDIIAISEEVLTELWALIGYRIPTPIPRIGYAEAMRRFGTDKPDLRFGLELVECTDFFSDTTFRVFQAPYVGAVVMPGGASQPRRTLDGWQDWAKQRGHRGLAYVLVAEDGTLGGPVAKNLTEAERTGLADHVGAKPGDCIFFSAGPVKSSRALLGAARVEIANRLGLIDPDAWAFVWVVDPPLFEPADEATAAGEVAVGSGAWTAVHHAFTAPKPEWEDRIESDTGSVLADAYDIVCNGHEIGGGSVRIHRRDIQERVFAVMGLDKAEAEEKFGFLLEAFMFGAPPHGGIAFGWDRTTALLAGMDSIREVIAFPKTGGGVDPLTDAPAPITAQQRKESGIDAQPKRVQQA
The assay can be described thus: Assay for Asp RNA synthetase-1 from Mycobacterium tuberculosis. On the set-up: scale not given: direction of the effect not stated beside the values. The conditions noted are these: 30 µM. In kind it is functional.

In assay [2] the target is Shiga toxin 2 (Escherichia coli O157:H7) (UniProt P09385+P09386). The assay can be described thus: E. coli 0.157:H7 Shiga Toxin SOP - stx2 screening assay. It is filed as functional. Further details: scale not given: direction of the effect not stated beside the values. The conditions noted are these: 30 µM.

For the compound `NC(=O)CN1CCCN(C(=O)c2ccn(-c3cccc(F)c3)n2)CC1`, the values for the Percent Effect in assay [1] and in assay [2] were 5.51% and -6.78%, respectively.
On the same counts, the results for `COc1cccc(CN2CCN(c3ccc4nncn4n3)C(C)C2)c1` (centres undefined) are -3.34% and 14.8%.
With `CC(C)c1ncc2c(n1)CN(Cc1cccc(OCC(N)=O)c1)CC2`, the figures for the Percent Effect in assay [1] and in assay [2] were 3.81% and 12.8%, respectively.
Take `O=C(NCCN1CCCCCC1=O)c1ccn(-c2ccc(F)cc2)n1`: the Percent Effect is 3.8% in assay [1] and 14.8% in assay [2].
For `COCCC(=O)N1CCn2c(COCC3CC3)cnc2C1C` (centres undefined), in that order: 3.62% and 5.04%.
With `Cc1cc(CN2CCN(C(c3ccccc3)c3ccccc3)CC2)no1`, the Percent Effect was 0.857% in assay [1] and 10.7% in assay [2].
For `COc1ccc(CNCc2ccc(N3CCCCC3)nc2)cc1OC`, in that order: 1.06% and -82.1%.
For `CNC(=O)CSc1cnn(CC(=O)Nc2cccc(Cl)c2C)c(=O)c1Cl`, in that order: -5.35% and -8.91%.
On the same counts, the results for `O=C(O)c1nnn(-c2ccc(F)c(F)c2)c1-c1ccncc1` are 2.4% and -13%.
`CN1C(=O)CC(c2cnn(C)c2)C12CCN(C(=O)C1CC=CC1)CC2` (centres undefined): the Percent Effect was -2.73% in assay [1] and -0.198% in assay [2].
For `O=C(c1ccc(=O)[nH]n1)N1CC(c2nc(Cc3ccccc3)no2)C1`, in that order: -0.546% and -7.29%.
For `O=C(C1=CCCC1)N1CCC[C@]2(C[C@@H](Oc3ncccc3F)CO2)C1`, in that order: 0.0684% and 7.81%.
For `CCCC(C)CN1CCC(n2cc(CCCO)nn2)CC1` (centres undefined), in that order: 1.56% and -23.7%.
For `c1cnn(CCNCc2nnc(C3CC3)o2)c1`, the Percent Effect is -0.343% in assay [1] and -28.3% in assay [2].
On the same counts, the results for `O=C(c1cc(Cl)cc(Cl)c1)N1CCN(c2nccs2)CC1` are -0.345% and -14.9%.
On the same counts, the results for `CNS(=O)(=O)c1cccc(CNc2nccc(C(F)(F)F)n2)c1` are 3.75% and 4.67%.
On the same counts, the results for `COCCn1ccnc1C1CCCN(C(=O)CSCC2CC2)C1` (centres undefined) are -2.09% and 12.8%.
As to `CN(Cc1cccs1)C(=O)CS(=O)(=O)Cc1ccc(Cl)c(Cl)c1`, the Percent Effect was 3.86% in assay [1] and 0.473% in assay [2].
For `CC(C)c1nc(C2CCCN2C(=O)c2ccc(N(C)C)nn2)no1` (centres undefined), in that order: 5.45% and 18.3%.
On the same counts, the results for `CC(C)(C)c1noc(CN2CCN(C(=O)c3cccs3)CC2)n1` are 0.425% and 6.49%.
For `Cc1ccc(C(=O)NCCCN2CCOCC2)c(Cl)c1`, in that order: 0.357% and -18.1%.
On to `COc1ccccc1OCC(=O)NS(=O)(=O)c1ccccc1F`, for which the Percent Effect is 0.814% in assay [1] and -7.18% in assay [2].
For `Cc1ccc(S(=O)(=O)N2C[C@H]3C[C@H](NC(=O)c4ccnn4C)[C@H]3C2)cc1`, in that order: 0.283% and 8.81%.
For `NC(=O)C1CCN(C(=O)c2ccn(-c3ccc(F)cc3)n2)C1` (centres undefined), in that order: 9.24% and 3.03%.
On the same counts, the results for `OCC1CCCCN1c1ccc(-c2nc(-c3ccccc3F)no2)cn1` (centres undefined) are -6.87% and -36.1%.
As to `O=C(c1cnoc1)N1CCC[C@]2(C[C@H](Oc3ncccc3F)CO2)C1`, the Percent Effect in assay [1] was -2.03%; in assay [2] it was -8.52%.
On the same counts, the results for `CN(Cc1nc2c(cnn2C)c(=O)[nH]1)Cc1ccc(F)cc1F` are -2.26% and -10.7%.
For `NS(=O)(=O)Cc1ccc(CNC(=O)NCC2CCOC2)cc1` (centres undefined), the Percent Effect in assay [1] was -4.55%; in assay [2], 26.9%.
For `O=C(c1ccncc1)N1CCC(c2nc(O)cc(-c3ccncc3)n2)C1` (centres undefined), in that order: -0.574% and 1.62%.
As to `CNc1cccc(C2CCCN(C(C)=O)C2)n1` (centres undefined), the Percent Effect was found to be 7.52% in assay [1] and 23.2% in assay [2].
For `Cc1cc(C)cc(-c2cccc(CC3(C(=O)O)CCOCC3)c2)c1`, in that order: 2.93% and -30%.
On the same counts, the results for `CCc1ncc(C(=O)N2CCOCC2c2c(C)n[nH]c2C)s1` (centres undefined) are 2.97% and 7.37%.
Take `COc1ccccc1CN(C)C(=O)c1cc(CN2CCC(O)CC2)on1`: the Percent Effect was 3.59% in assay [1] and -16.2% in assay [2].
For `COCc1nc(C(=O)N2CCCC2c2noc(C(C)C)n2)cs1` (centres undefined), in that order: 2.63% and -5.18%.
On the same counts, the results for `CN(C)CC(=O)N1C[C@H]2CCC[C@@]2(COc2ccccn2)C1` are 1.75% and 13.5%.
On the same counts, the results for `COc1ccc(S(=O)(=O)N2CCCC3(CCCN3S(C)(=O)=O)C2)cc1` (centres undefined) are -2.13% and 0.605%.
For `CCc1ncc2c(n1)CN(Cc1nc(C)c(C)o1)CC2`, the results for the Percent Effect in assay [1] and in assay [2] were 0.259% and -23.6%, respectively.

Values taken from ChEMBL document CHEMBL3988442, “University of Dundee, Small-Polar-MMV Screening Library” (2021).
